High-throughput results: PubChem BioAssay, National Center for Advancing Translational Sciences (NCATS)
FEN1 inh: qHTS Assay for the Inhibitors of Human Flap endonuclease 1 (FEN1). P39748. Recombinant FEN1 flap cleavage, fluorescence, 15 min. Potency, µM (top dose mostly 114 µM), inactives show at the top dose activity change, negative = inhibition, hits mostly inhibitors. actives 0.35% (n = 390,000); further: on the % scale 0 is the no-effect control and ±100 the full control effect; nearly all actives have a fitted effect of over 65% in size
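Compounds are tested as a concentration series against 10 nM FEN1; after a 15 min room-temperature preincubation, 50 nM substrate starts cleavage, with plate reads at 0 and 15 min. Normalized responses are fitted by a Hill equation.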
Pol kappa inh: qHTS for Inhibitors of Polymerase Kappa; DNA polymerase kappa (Homo sapiens), Q9UBT6; purified Pol kappa, fluorescent DNA synthesis assay, 10 min; Potency, µM (series often up to 107 µM), for the others: at the top dose activity, negative = inhibition, most hits filed as inhibitors; actives 0.53% (n = 400,000); AID 588579, 2011; further: on the % scale 0 is the no-effect control and ±100 the full control effect
Target sequence (Q9UBT6 whole entry, looked up): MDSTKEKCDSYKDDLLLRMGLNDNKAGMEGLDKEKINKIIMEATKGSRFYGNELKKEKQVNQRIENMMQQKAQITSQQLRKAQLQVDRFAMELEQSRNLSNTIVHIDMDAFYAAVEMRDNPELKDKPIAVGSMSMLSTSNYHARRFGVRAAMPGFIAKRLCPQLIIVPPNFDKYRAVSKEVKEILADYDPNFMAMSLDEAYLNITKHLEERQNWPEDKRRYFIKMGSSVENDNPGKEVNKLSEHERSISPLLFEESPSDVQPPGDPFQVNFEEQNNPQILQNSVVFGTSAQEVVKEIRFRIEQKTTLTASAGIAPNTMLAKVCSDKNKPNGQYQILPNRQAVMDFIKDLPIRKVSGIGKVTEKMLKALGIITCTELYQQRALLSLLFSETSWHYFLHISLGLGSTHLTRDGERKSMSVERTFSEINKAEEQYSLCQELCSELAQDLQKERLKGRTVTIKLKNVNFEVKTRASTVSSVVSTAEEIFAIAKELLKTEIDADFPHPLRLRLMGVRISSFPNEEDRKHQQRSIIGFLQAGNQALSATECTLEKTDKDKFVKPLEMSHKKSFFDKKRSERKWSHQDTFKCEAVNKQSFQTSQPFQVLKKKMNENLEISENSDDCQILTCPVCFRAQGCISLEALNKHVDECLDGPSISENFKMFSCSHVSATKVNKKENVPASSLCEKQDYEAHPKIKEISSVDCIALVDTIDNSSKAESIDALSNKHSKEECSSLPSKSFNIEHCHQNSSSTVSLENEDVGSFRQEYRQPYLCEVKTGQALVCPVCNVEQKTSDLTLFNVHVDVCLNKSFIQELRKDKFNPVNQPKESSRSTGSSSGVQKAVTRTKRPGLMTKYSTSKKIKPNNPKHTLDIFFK
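Pol kappa 10 nM + cpd, 15 min RT; start w/ substrate 50 nM final; fluorescence kinetic read, 0 and 10 min. Neg ctrl: buffer, no enzyme.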
Pol iota inh: qHTS for Inhibitors of Polymerase Iota; actives 1% (n = 390,000); Pol iota fluorescent replication assay, 10 min; AID 588590, 2011; DNA polymerase iota (Homo sapiens), Q9UNA4; Potency, µM (series often up to 115 µM), without a hit: top-dose activity, negative = inhibition, hits mostly inhibitors
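Fluorescent replication assay read twice, at 0 min and 10 min after adding 50 nM (final) substrate. Enzyme (10 nM) and compounds were first incubated 15 min at room temperature; enzyme-free buffer wells were negative controls.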
Pol beta inh: qHTS Assay for Inhibitors of DNA Polymerase Beta; Pol beta primer extension/strand displacement, fluorescence kinetic; actives 1.3% (n = 340,000); P06746; Potency, µM (titrated, usually from 114 µM), inactives show at the top dose activity change, negative = inhibition, hits mostly inhibitors; further: on the % scale 0 is the no-effect control and ±100 the full control effect
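Enzyme-only controls used 10 nM Pol beta; buffer lacking enzyme served as negative control. Compound preincubated 15 min, then 50 nM substrate added; 0 and 10 min reads at room temperature.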
WRN helicase inh: qHTS for Inhibitors of WRN Helicase; WRN helicase unwinding, fluorescent forked duplex, kinetic; Potency, µM (highest dose often 114 µM), without a hit: at the top dose activity change, negative = inhibition, usual class: inhibitors; actives 0.46% (n = 360,000); further: on the % scale 0 is the no-effect control and ±100 the full control effect; nearly all actives have a fitted effect of over 55% in size
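WRN at 20 nM final was preincubated with compound for 15 min at room temperature; reaction started with 100 nM forked duplex oligonucleotide carrying fluorophore and quencher plus 2 mM ATP (final). Unwinding followed kinetically by red fluorescence (ex 525/em 598 nm).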
POLH inh: qHTS for Inhibitors of Polymerase Eta; DNA polymerase eta (Homo sapiens), Q9Y253; recombinant Pol eta, fluorescent DNA replication assay; Potency, µM (doses to about 114 µM), for the others: at the top dose activity change, negative = inhibition, hits mostly inhibitors; actives 1.2% (n = 390,000); further: on the % scale 0 is the no-effect control and ±100 the full control effect
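Fluorescent replication assay: 50 nM final substrate added after a 15 min room-temperature compound preincubation with 10 nM enzyme. Signal taken at 0 min and again at 10 min.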
* hit, by the source's call; [ ] = remark or other dose. In the library only some 2.4% were active in any assay of this set; here they are far more common. The call rests on the fitted dose curve; in most records, active means well fitted curve in the direction sought with a large enough effect; inconclusive means small, poorly fitted or top-dose-only effect, or another doubt; inactive means no such curve, though single readings can be large; an effect the other way counts as inactive or inconclusive. Potency means the concentration at half of the fitted maximal effect.

What do the screens show for `COc1ccc(CN=Cc2c(C(=O)O)[nH]c3ccccc23)cc1`?
FEN1 inh: -22%; Pol kappa inh: -9%; Pol iota inh: 13%; Pol beta inh: -4%; WRN helicase inh: 0%; POLH inh: -15%

What do the screens show for `O=C(c1ccc(-n2cccc2)cc1)N1CCOCC1`?
FEN1 inh: 5%; Pol kappa inh: 0%; Pol iota inh: 12%; Pol beta inh: 12%; WRN helicase inh: 1%; POLH inh: -11%

What do the screens show for `COc1ccc(C=C2CS(=O)(=O)CC(=Cc3ccc(OC)cc3)C2=O)cc1`?
WRN helicase inh: -1%; POLH inh: 50µM*

What do the screens show for `COc1ccc(C(=O)CCc2ccccc2)c(O)c1`?
FEN1 inh: -11%; Pol kappa inh: 0%; Pol iota inh: 66%; WRN helicase inh: -2%; POLH inh: -11%

Results for O=C1C=C(O)c2cccc3cccc1c23 ?
FEN1 inh: 2µM*; Pol kappa inh: -6%; Pol iota inh: 13%; Pol beta inh: -8%; WRN helicase inh: -9%[57.1 µM]; POLH inh: -1%

What do the screens show for `O=C(O)CN1C(=O)/C(=C/C=C/c2ccccc2)SC1=S`?
FEN1 inh: -1%; Pol kappa inh: -39%; Pol iota inh: inconclusive; Pol beta inh: -23%; WRN helicase inh: -1%; POLH inh: -22%

How did CC(=O)NC1[C@H]([C@H](O)[C@H](O)CO)OC(C(=O)O)=C[C@H]1N=C(N)N (some centres not stated) do in these assays?
Pol kappa inh: -4%[60.1 µM]

Results for COc1ccc(-c2nc3ccc(NC(=O)COC(C)=O)cc3c(=O)n2Cc2ccccc2)cc1COc1ccc(NC(C)=O)cc1 ?
FEN1 inh: -23%; Pol kappa inh: -10%; Pol iota inh: inconclusive

What do the screens show for `Oc1nc(Nc2ccc(Cl)cc2Cl)sc1/C=C1\C=Nc2ccccc21`?
FEN1 inh: inconclusive; Pol kappa inh: -26%; Pol iota inh: inconclusive; Pol beta inh: inconclusive; WRN helicase inh: inconclusive; POLH inh: 14µM*

How did Cc1noc(Cn2c(=O)c3cc4c(cc3n(CC(=O)Nc3cccc(Cl)c3)c2=O)OCO4)n1 do in these assays?
FEN1 inh: 12%; Pol kappa inh: -13%; Pol iota inh: 14%; Pol beta inh: 0%; POLH inh: -8%

What do the screens show for `Cc1ccc(NC(=O)Cn2c(=O)n(CCc3ccccc3)c(=O)c3c4c(sc32)CCCC4)cc1C`?
FEN1 inh: -1%; Pol kappa inh: -15%; Pol iota inh: 12%; Pol beta inh: 3%; POLH inh: -17%

How did CC(=C\c1ccccc1)/C=C1/SC(=S)N(CCCC(=O)O)C1=O do in these assays?
FEN1 inh: inconclusive; Pol kappa inh: -26%; Pol iota inh: 25µM*; Pol beta inh: -15%; WRN helicase inh: 50µM*; POLH inh: 25µM*

What do the screens show for `COc1cccc(NC(=O)CN(C)C(=O)CCc2nc3sc4c(c3c(=O)[nH]2)CCCC4)c1`?
FEN1 inh: 2%; Pol kappa inh: -24%; Pol iota inh: 28µM*; Pol beta inh: 35µM*; WRN helicase inh: inconclusive; POLH inh: 22µM*

Results for CCCCCCCOc1ccc(CC(=O)NO)cc1 ?
FEN1 inh: -1%; Pol kappa inh: 3%; Pol iota inh: 15%

Results for COc1ccc(-c2ccc(=O)n(CC(=O)Nc3ccc(N(C)C)cc3)n2)cc1 ?
FEN1 inh: -4%; Pol kappa inh: -13%[60.1 µM]; Pol iota inh: 19%; Pol beta inh: -10%; POLH inh: -17%

Results for COc1cccc(N2CCN(C(=O)c3cc4c(=O)n(Cc5ccco5)ccc4nc3C)CC2)c1 ?
FEN1 inh: 18%; Pol kappa inh: 15%; Pol iota inh: -8%; Pol beta inh: inconclusive; POLH inh: -11%

What do the screens show for `CCOC(=O)N1CCC(N2Cc3cccc(C(=O)NCc4ccc5c(c4)OCO5)c3C2=O)CC1`?
FEN1 inh: 3%; Pol kappa inh: -51%; Pol iota inh: 45µM*; Pol beta inh: 25µM*; WRN helicase inh: -26%; POLH inh: inconclusive

How did Nc1ncnc2c1c(I)cn2C1OC(CO)C(O)C1O (configuration not stated) do in these assays?
Pol kappa inh: -3%[19.4 µM]

How did O=c1cc(CSc2nnnn2-c2ccccc2)nc2scc(-c3ccccc3)n12 do in these assays?
FEN1 inh: -5%; Pol kappa inh: inconclusive; Pol iota inh: inconclusive; Pol beta inh: 25µM*; WRN helicase inh: -12%; POLH inh: -14%

How did Cc1ccc(NC(=O)CCn2cnc3cc(C)c(C)cc32)cc1 do in these assays?
FEN1 inh: 7%; Pol kappa inh: 13%; Pol iota inh: 24%; Pol beta inh: -6%; WRN helicase inh: 6%; POLH inh: -16%

How did Cc1c(CCC(=O)N2CCC(C(=O)O)CC2)c(=O)oc2cc3oc4c(c3cc12)CCCC4 do in these assays?
FEN1 inh: -4%; Pol kappa inh: 4%; Pol iota inh: -3%; Pol beta inh: 35µM*; WRN helicase inh: -1%; POLH inh: 8%

Results for CC1CCN(S(=O)(=O)c2ccc3[nH]c(=O)c(=O)[nH]c3c2)CC1 ?
FEN1 inh: 3%; Pol kappa inh: -18%; Pol iota inh: 3%[58.9 µM]; Pol beta inh: 24%; WRN helicase inh: 5%; POLH inh: -12%

What do the screens show for `Cc1cc(NC(=O)CN2CCC(C)CC2)nc2c1c(=O)oc1ccccc12`?
FEN1 inh: 17%; Pol kappa inh: 89µM*; Pol iota inh: inconclusive; Pol beta inh: -1%; POLH inh: -17%

Results for O=C(CSc1ccc(-c2cccs2)nn1)Nc1cccc(F)c1 ?
FEN1 inh: -10%; Pol kappa inh: -7%; Pol iota inh: -3%; Pol beta inh: -5%; POLH inh: -8%

How did COc1ccc(Oc2ncc3nc(-c4cccc(C#N)c4)c(=O)n(C)c3n2)cc1 do in these assays?
Pol kappa inh: 3%[60.1 µM]

How did C=C(CC)C(=O)c1ccc(OCC(=O)O)c(Cl)c1Cl do in these assays?
FEN1 inh: -14%; Pol kappa inh: -7%; Pol iota inh: 10µM*; Pol beta inh: 1%; WRN helicase inh: inconclusive; POLH inh: 79µM*

What do the screens show for `CCc1ccc(N=C2NC(=O)/C(=C/c3cc(OC)c(O)c(OC)c3)S2)cc1`?
FEN1 inh: inconclusive; Pol kappa inh: -11%; Pol iota inh: 1%; Pol beta inh: inconclusive; WRN helicase inh: -29%; POLH inh: -25%

How did Fc1ccc(-c2ccnc3nc(-n4cccc4)nn23)cc1 do in these assays?
FEN1 inh: 1%; Pol kappa inh: -3%; Pol iota inh: 79µM*; Pol beta inh: inconclusive; WRN helicase inh: -12%[57.1 µM]; POLH inh: -18%
